A selection: hits, their analogues and other compounds. The true share with any hit is near 1.6%.
KCNQ2 inh = blocks the rat KCNQ2 potassium channel; CHO-K1 KCNQ2, FluxOR thallium flux, 20 min; active compounds read low; hit rate 1.1% among 310,000; AID 2156; B-score at 10 µM;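 active means fluorescence ratio B-score at most minus 3 library SDs, with starting brightness B-score within 2 library SDs, cut at about -5.5 in these data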
KCNQ2 pot = KCNQ2 (rat) channel potentiation; O88943; CHO-K1 KCNQ2, FluxOR thallium flux fluorescence; active compounds read high; B-score at 10 µM; hit rate 0.54% among 310,000;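 active means fluorescence ratio B-score at least 3 SD of library B-scores, with initial fluorescence B-score within 3 of them, cut at about 5.3 in these data; same plate scores as AID 2156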;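 further: B-score of peak minus minimum over baseline fluorescence ratio after K+ and Tl+ stimulus; positive B-score means potentiation of KCNQ2 with more thallium influx and brighter signal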
Kir21 conf inh = confirmation of mouse Kir2.1 potassium channel inhibitors; shares compounds with KCNQ2 pot; Kir2.1-expressing cells, FluxOR thallium flux fluorescence; active compounds read low; Tl flux remaining, % of negative control (active compounds read low), % at 10 µM; hit rate 41% among 2,300; AID 2032;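 active means Primary-screen hit whose thallium flux fell at least 3 control SD below untreated wells in both duplicates, with normal baseline fluorescence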
HEK293 Tl flux = parental HEK293 activity in Kir2.1 inhibitor counter-screen | shares compounds with KCNQ2 pot | parental HEK293 cells, FluxOR thallium flux fluorescence; 0% = unstimulated blank wells | FluxOR signal as % of negative control (100 = no effect), % at 10 µM | hit rate 19% among 2,300;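 active means dye signal at least 3 control SD above or below untreated wells in both duplicates, raw fluorescence within 3, either direction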;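 further: percent is based on the flux ratio of peak minus minimum fluorescence over baseline F0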
CHO-K1 Tl ctr = alters thallium flux in parental CHO-K1 cells, KCNQ2 counter-screen; shares compounds with KCNQ2 pot; FluxOR thallium flux fluorescence; zero = vehicle mean+3SD, 100% = vehicle-minus-blank window; activity increase over 3SD of controls, % at 10 µM; hit rate 43% among 1,200; AID 2282;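 active means signal rise of at least 3 SD above the untreated control mean, in both duplicate wells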;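 further: counter screen of KCNQ2 potentiator hits so any rise reflects channel-independent effects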
KCNQ1 sel pot = tests whether KCNQ2 potentiators also act on human KCNQ1 | AID 2283 | hit rate 28% among 1,200 | shares compounds with KCNQ2 pot | activation over 3SD threshold, % at 10 µM | CHO KCNQ1 stable, FluxOR thallium flux fluorescence; beyond 3SD, as % of vehicle-control signal;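 active means fluorescence ratio rise of at least 3 SD of vehicle wells above their mean, in both replicate wells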
Target sequence (P51787 whole entry, looked up): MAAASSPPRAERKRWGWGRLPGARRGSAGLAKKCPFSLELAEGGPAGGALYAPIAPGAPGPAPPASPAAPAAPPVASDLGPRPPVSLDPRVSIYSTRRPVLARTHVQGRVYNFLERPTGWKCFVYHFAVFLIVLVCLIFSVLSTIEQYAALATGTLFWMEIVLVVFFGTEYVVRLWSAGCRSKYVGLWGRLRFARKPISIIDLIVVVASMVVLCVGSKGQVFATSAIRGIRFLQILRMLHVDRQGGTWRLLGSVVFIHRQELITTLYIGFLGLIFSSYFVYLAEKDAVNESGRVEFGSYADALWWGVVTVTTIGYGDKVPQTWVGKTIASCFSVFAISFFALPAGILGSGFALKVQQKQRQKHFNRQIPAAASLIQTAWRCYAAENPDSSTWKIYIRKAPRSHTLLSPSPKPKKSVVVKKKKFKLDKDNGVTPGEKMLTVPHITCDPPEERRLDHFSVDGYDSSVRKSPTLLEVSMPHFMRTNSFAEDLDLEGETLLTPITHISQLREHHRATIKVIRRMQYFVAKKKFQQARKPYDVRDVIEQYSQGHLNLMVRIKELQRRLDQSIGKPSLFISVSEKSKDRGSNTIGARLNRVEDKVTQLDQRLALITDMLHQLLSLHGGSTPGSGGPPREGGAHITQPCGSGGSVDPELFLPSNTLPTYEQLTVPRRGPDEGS
KCNQ2 pot conf = confirmation of rat KCNQ2 potassium channel potentiators. shares compounds with KCNQ2 pot. CHO-KCNQ2 cells, FluxOR thallium flux fluorescence. potentiation, less the hit threshold, % at 10 µM. hit rate 68% among 1,200. AID 2287;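 active means fluorescence ratio rising 3 SD or more over the vehicle control mean in both replicates, plus primary screen hit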;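 further: peak minus minimum thallium fluorescence divided by baseline after K/Tl stimulus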
Kir2-1 sel = mouse Kir2.1 off-target activity of KCNQ2 potentiators; AID 2345; shares compounds with KCNQ2 pot; activity over 3SD threshold, % at 10 µM; hit rate 2% among 1,200; HEK293 Kir2.1, FluxOR thallium flux fluorescence;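 active means fluorescence ratio rise of at least 3 SD above the vehicle-control mean, seen in both replicates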
KCNQ2 W236L pot = rat KCNQ2 W236L mutant potentiation by KCNQ2 potentiators | CHO KCNQ2-W236L, automated patch clamp current | AID 2558 | current increase over 3SD of negative controls (%), active compounds read high, % at 25 µM | hit rate 10% among 940 | shares compounds with KCNQ2 pot;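 active means current increase at least 3 SD of the untreated controls above them in both duplicate recordings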
Hits are given with their value; – = inactive; · = no result given.

SMILES	KCNQ2 inh	KCNQ2 pot	Kir21 conf inh	HEK293 Tl flux	others
O=C(NCCCN1CCOCC1)C(=O)NCC1OCCCN1S(=O)(=O)c1cc(F)ccc1F (stereo not given)	–	·	·	·
CCOc1ccc(S(=O)(=O)N2CCN=C2c2ccccc2)c(C)c1C	–	·	·	·
O=C(N/N=C/c1ccccn1)c1cc(Br)ccc1O	–	7.3	–	228%	CHO-K1 Tl ctr=–;KCNQ1 sel pot=–;KCNQ2 pot conf=44;Kir2-1 sel=–;KCNQ2 W236L pot=–
CC(=O)NO	–	–	·	·
OCCNCc1c(OCc2ccc(Cl)cc2)ccc2ccccc12	–	–	37%	–
CCOc1ccccc1CNCc1ccc(C(=O)O)cc1	–	·	·	·
N#CCCN1CCN(C(=O)c2c(N)no[n+]2[O-])CC1	–	–	·	·
COc1ccccc1NC(=O)C(C)NC(c1ccccc1)c1ccccc1 (stereo not given)	–	–	·	·
CCOC(=O)CSc1nc2ccc(N3CCOCC3)cc2c(=O)n1Cc1ccccc1	–	·	·	·
CC(OC(=O)CCN=C1NS(=O)(=O)c2ccccc21)C(=O)Nc1ccc(F)cc1 (stereo not given)	–	–	·	·
COc1ccc(C(=O)Nc2nnc(-c3ccc(F)cc3)s2)c(OC)c1	–	10	–	–	CHO-K1 Tl ctr=–;KCNQ1 sel pot=19;KCNQ2 pot conf=–;Kir2-1 sel=–
N=c1n(Cc2ccccc2)c2ccccc2n1CC(O)COc1ccccc1 (stereo not given)	–	·	38%	–
Clc1ccc(-c2csc(N3CCC(c4ccccc4)C3)n2)cc1 (stereo not given)	–	·	·	·
COc1ccc(S(=O)(=O)N(C)CC(=O)NCc2cccnc2)cc1C	–	–	·	·
CC1CCCCC1NC(=O)c1c(O)nc2ccccn2c1=O (stereo not given)	–	·	·	·
Cc1ccc(S(=O)(=O)NCCNc2ccc([N+](=O)[O-])cc2C(F)(F)F)cc1	–	·	·	·
Cc1cccc(CC(=O)NCC2CCCCC2)c1	–	9.4	–	–	CHO-K1 Tl ctr=39;KCNQ1 sel pot=–;KCNQ2 pot conf=28;Kir2-1 sel=–;KCNQ2 W236L pot=–
Cc1ccc(S(=O)(=O)NCc2ccccc2)cc1C(=O)N(C)Cc1ccc(F)cc1	–	·	·	·
CCCCCC(=O)Cc1cc(O)cc2c1C(=O)Oc1cc(O)c(C(=O)O)c(CCCCC)c1O2	–	7.5	–	–	CHO-K1 Tl ctr=–;KCNQ1 sel pot=43;KCNQ2 pot conf=8.8;Kir2-1 sel=–;KCNQ2 W236L pot=–
COc1cc(CNC2CCCC2)cc(Cl)c1OCc1ccc(F)cc1	–	·	·	·
Cc1coc2cc3oc(=O)c(CCC(=O)N4C[C@H]5C[C@@H](C4)c4cccc(=O)n4C5)c(C)c3cc12	–	–	·	·
O=C(COc1ccc(F)cc1)NN1C(=O)CSC1=S	–	·	·	·
O=C(Cn1nnc(-c2cc(C(F)(F)F)cc(C(F)(F)F)c2)n1)NNC(=S)Nc1ccc(Cl)cc1	–	–	·	·
Cc1occc1C(=O)/C(C#N)=C/c1ccc(O)c(Br)c1	–	·	·	·
CC(NCc1cc(Br)ccc1OCC(=O)NCc1ccccc1)c1ccccc1 (stereo not given)	–	·	43%	–
SMILES	KCNQ2 inh	KCNQ2 pot	Kir21 conf inh	HEK293 Tl flux	others
O=C(O)c1ccccc1SCCS(=O)(=O)c1ccc(Cl)cc1Cl	–	–	·	·
COc1cc(CNCCCN2CCOCC2)cc(Br)c1OCc1ccc(Cl)cc1	–	·	33.0%	–
CN(Cc1ccccc1)C(=O)c1cc2cc(F)ccc2[nH]1	–	–	·	·
Cc1cc(C)c(S(=O)(=O)N2CCC(C(=O)NCc3ccncc3)CC2)c(C)c1	–	–	·	·
Cc1ccc(NS(=O)(=O)c2cc(Br)cnc2N)c(Cl)c1	–	–	·	·
Cc1cccc(OCC(=O)Nc2ccc3c(c2)C(=O)NC3=O)c1	–	·	·	·
c1ccc(-c2n[nH]c(-c3ccccn3)n2)cc1	–	14	–	–	CHO-K1 Tl ctr=–;KCNQ1 sel pot=–;KCNQ2 pot conf=48;Kir2-1 sel=–;KCNQ2 W236L pot=–
COC(=O)CSc1nc2c(c(-c3ccco3)c1C#N)CCCC2	–	11	–	–	CHO-K1 Tl ctr=7.8;KCNQ1 sel pot=–;KCNQ2 pot conf=28;Kir2-1 sel=–;KCNQ2 W236L pot=–
Cc1cccc(CC(=O)NC2CCN(C)CC2)c1	–	·	·	·
c1cncc(CNc2cccc(-c3nc4ccccc4[nH]3)c2)c1	–	–	·	·
C/C(=N/NC(=O)CNS(=O)(=O)c1ccc(C)cc1)c1cccc([N+](=O)[O-])c1	–	–	·	·
Cc1ccc2c(c1)N(CCCC(=O)Nc1cccc(C(F)(F)F)c1)C(=O)CO2	–	–	·	·
O=C(NC(=S)Nc1ccc(N2CCCCC2)c(Cl)c1)c1cccs1	–	6.6	–	–	CHO-K1 Tl ctr=9.4;KCNQ1 sel pot=11;KCNQ2 pot conf=1.0;Kir2-1 sel=–;KCNQ2 W236L pot=–
CN(c1ccc(F)cc1)S(=O)(=O)c1ccc(Cl)c(C(=O)OCC(=O)NCc2ccco2)c1	–	8.8	–	–	CHO-K1 Tl ctr=15;KCNQ1 sel pot=–;KCNQ2 pot conf=24;Kir2-1 sel=–;KCNQ2 W236L pot=–
CC1=NN(C(=O)Cn2nc([N+](=O)[O-])c(Br)c2C)C(O)(C(F)(F)F)C1 (stereo not given)	–	–	·	·
Brc1csc(C=Nc2ccc3c(c2)OCCOCCOCCOCCO3)c1	–	–	·	·
CCOC(=O)N1CCN(CCC(=O)Nc2ccc(C)cc2)CC1	–	–	·	·
O=C(Nc1nc(-c2ccccc2)cs1)C1CCCCN1S(=O)(=O)c1ccccc1 (stereo not given)	–	·	·	·
CCCCOC(=O)Cn1c(=N)n(CCN2CCOCC2)c2ccccc21	–	·	·	·
COc1ccc(C)cc1NC(=O)C1CCN(S(C)(=O)=O)CC1	–	·	·	·
c1ccc(-c2ccccc2OCCCCN2CCCCCC2)cc1	–	·	38.5%	–
COc1ccc(N2CC(C(=O)N/N=C/c3cc([N+](=O)[O-])ccc3O)CC2=O)cc1 (stereo not given)	–	·	·	·
COc1cc(OC)c(C(=O)N2CCN(c3ccccn3)CC2)cc1OC	–	·	·	·
Cc1c(N2C(=O)/C(=C\c3ccccc3O)SC2=S)c(=O)n(-c2ccccc2)n1C	–	18	–	343%	CHO-K1 Tl ctr=114;KCNQ1 sel pot=–;KCNQ2 pot conf=40;Kir2-1 sel=–;KCNQ2 W236L pot=–
COc1cc(OC)c(NS(=O)(=O)c2cc(Br)cnc2N)cc1Cl	–	–	72%	72%
SMILES	KCNQ2 inh	KCNQ2 pot	Kir21 conf inh	HEK293 Tl flux	others
O=C(O)c1ccc(Nc2cc(Cl)c3nonc3c2[N+](=O)[O-])cc1	–	–	·	·
Cc1nn(C)c2nc(-c3cccs3)cc(C(F)(F)F)c12	–	·	·	·
CC(C(=O)N1c2ccc(F)cc2CCC1C)N1C(=O)c2ccccc2C1=O (stereo not given)	–	7.6	–	123%	CHO-K1 Tl ctr=103;KCNQ1 sel pot=–;KCNQ2 pot conf=–;Kir2-1 sel=–
O=C(O)c1c(-c2ccccc2)c(-c2ccccc2)nc2ccccc12	–	·	·	·
CCOC(=O)c1c(NC(=O)C(NCCN(C)C)c2ccccc2)sc2c1CCCC2 (stereo not given)	–	·	42%	–
Cc1nc2ccccc2n1S(=O)(=O)c1ccc(S(=O)(=O)N2CCCCCC2)cc1	–	·	·	·

High-throughput results: PubChem, Johns Hopkins Ion Channel Center
